Source: patent US20130022590, “Compositions Comprising Zinc Finger Domains and Uses Therefor” (published 2013)

Target: T1, ZRANB2-F2 (Homo sapiens, UniProt O95218 O95218:65-95)
T1 chain: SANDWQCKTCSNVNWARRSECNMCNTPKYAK
Test: FP; about 4-fold to 8-fold stated in p392
Details: tags: GST fusion (FA); label: 5'-fluorescein; ssRNA
Method: Fluorescence Anisotropy titrations e.g., as shown in FIGS. 1D-F, 8 and 35, were carried out using standard protocols. In brief, 5′-Fluorescein-labeled RNA oligonucleotides were quantified by A₂₆₀, correcting for fluorescein absorbance by using A₄₉₃. For single-site experiments, the sequence […] (SEQ ID NO: 28), or single base mutants thereof, was used. For double-site experiments, two AGGUAA sites were separated by different length sequences as indicated, and the total oligonucleotide lengths were kept constant by the symmetrical addition of adenines to each end. […] Protein was titrated into this starting solution and anisotropy values measured on a Cary Eclipse fluorescence spectrophotometer fitted with manual polarizer and long-pass filters set to 475 and 515 nm for excitation and emission, respectively. […] Association constants were determined by nonlinear least squares regression analysis using a 1:1 binding model.
To determine whether changing arginine-82 (R82) would affect the binding preference of ZRANB2-F2 from GGU to GAU, the point mutation R82Q in ZNF 2 of ZRANB2 was made and the ability of both the wild type (W) protein and the R82Q mutant to bind to AGGUAA and AGAUAA was assessed by fluorescence anisotropy binding assays as described previously in Example 1.

Q: How did the binding signal turn out when AGAUAA was run?
A: ~4 fold lower than AGGUAA
